The values that follow come from PubChem BioAssay (NCI).

About 79,000 compounds went through this panel and 15% of them were active in at least one assay; those are over-represented in the sample as a whole. Calls of active or inactive are those of the source. Cut-off read from the data, not from the text of the source: active = growth inhibition above about 70%; inactive = the rest.

This assay is described as follows: NCI Yeast Anticancer Drug Screen. Data for the bub3 strain (AID 167). The conditions noted are these: S. cerevisiae bub3 mutant strain, at 50.0 µM, active compounds read high. An outline of the steps: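 Compounds were applied to a genetically altered yeast strain carrying a cell-cycle control defect. Growth inhibition was scored against vehicle-treated controls.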
With `CN=c1ncc2nc(-c3ccccc3)c(-c3ccccc3)n(C)c-2n1`, the growth inhibition is -3.85% (inactive).

For the compound `O=C(O)/C=C/c1ccccc1Br`, the growth inhibition is -8.7% (inactive).

In the case of `CCCc1cccc[n+]1CC(=O)c1ccccc1`, the growth inhibition was 25.4% (inactive).

As to `CCCCCCCCCCCCCCCCOc1ccccn1`, the growth inhibition is -21.6% (inactive).

`Cn1c2c(c3ccccc31)CCN(CCCCN1CCc3c(n(C)c4ccccc34)C1=O)C2`: the growth inhibition was -5% (inactive).

On to `CC[C@@H]1CN(C)[C@H]2Cc3c([nH]c4ccccc34)C(=O)C[C@H]1C2C(=O)OC` (some centres not stated), for which the growth inhibition was -26.2% (inactive).

`O=C(O)c1ccccc1/C=N\N(CCO)C1=NCCN1`: the growth inhibition was 2.95% (inactive).

Regarding `COC(=O)C1=C(C)C(=O)[C@]23C(CCCC[C@H]12)C(=O)[C@H](C(=O)OC)C3C` (some centres not stated), the growth inhibition was -13.9% (inactive).

On to `N#CCCSc1nnc(N)s1`, for which the growth inhibition is -2.95% (inactive).

Regarding `CCC1(O)c2ccccc2CCC1C` (configuration not stated), the growth inhibition is -33.1% (inactive).

In the case of `O=S(=O)(c1ccccc1)c1ccccc1Br`, the growth inhibition is -10.2% (inactive).

Take `CC1=NCCN1CCN`: the growth inhibition is 13.6% (inactive).

Regarding `Clc1cc2nnn(C3CCCCO3)c2cc1Cl` (configuration not stated), the growth inhibition is -0.9% (inactive).

With `N#C/C(=N\NC(=O)c1ccccc1Cl)c1ccccc1Cl`, the growth inhibition was 67.3% (inactive).

Take `O=C1C2=Cc3ccccc3OC2(O)Oc2ccc(O)cc21` (configuration not stated): the growth inhibition is -38.6% (inactive).

With `CCc1ccc([OH2+])c(C(=O)[O-])c1.CCc1ccc([OH2+])c(C(=O)[O-])c1.CCc1ccc([OH2+])c(C(=O)[O-])c1.CCc1ccc([OH2+])c(C(=O)[O-])c1.[Cu+2].[Cu+2]`, the growth inhibition was 8.75% (inactive).

Consider `CCN(c1ccccc1)S(=O)(=O)c1ccc(Oc2ccccc2)c(N)c1`, for which the growth inhibition was 36.5% (inactive).
